Assay results reported in PubChem BioAssay (EPA / NIEHS).
Several values for one entry are separate records, joined by “and”; a condition that tells them apart may be missing. Identical values can stand only once. Records with an inconclusive call do not appear. Activity calls are given as the source filed them. How the source made its calls, unless noted: active means hit-call score of the fitted dose curve at least 0.9, where 1 is the maximum; inactive means score below 0.9.

Columns and labels:
[1] = read-out: Intercellular Adhesion Molecule 1 (ICAM1), ICAM1 (gene 3383); assay: BSK_3C_ICAM1: BioMAP Diversity Plus: 3C Assay for Intercellular Adhesion Molecule 1 (ICAM1) Biomarker Activity (AID 2283003); conditions: primary human endothelial cells (HUVEC); actives raise or lower the signal
Summary of the method: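 Chemicals are dosed onto primary human umbilical vein endothelium (3C system). After 24 h, ICAM-1 is measured by ELISA, and responses are fitted bidirectionally relative to DMSO.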

[2] = target: Peroxisome proliferator-activated receptor gamma (Homo sapiens) (UniProt P37231); assay: ATG_PPARg_TRANS: Attagene TRANS-FACTORIAL HepG2 Assay for human Peroxisome Proliferator-activated Receptor-gamma (PPARg) (AID 2283007; active means hit-call score of the fitted dose curve at least 0.9, where 1 is the maximum)
Summary of the method: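 After 24 h of chemical exposure, transfected HepG2 cells carrying PPARγ-Gal4 chimera reporter constructs are lysed for RNA. Reporter transcripts are measured by RT-PCR and capillary electrophoresis with fluorescent labelling, and gain of signal is fitted versus DMSO.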

[3] = target: Nuclear receptor subfamily 1 group I member 2 (Homo sapiens) (UniProt O75469); assay: ATG_PXR_TRANS: Attagene TRANS-FACTORIAL HepG2 Assay for human Pregnane X Receptor (PXR) (AID 2283008; active means hit-call score of the fitted dose curve at least 0.9, where 1 is the maximum)
Summary of the method: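 Multiplexed TRANS reporter panel in HepG2; this component tracks PXR-Gal4-driven reporter mRNA after 24 h dosing, measured by RT-PCR with capillary electrophoresis fluorescence, fitted against DMSO.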

[4] = target: human RAR-related Orphan Receptor beta (RORb), RORB (gene 6096) (UniProt Q92753); assay: ATG_RORb_TRANS: Attagene TRANS-FACTORIAL HepG2 Assay for human RAR-related Orphan Receptor beta (RORb) (AID 2283010; active means hit-call score of the fitted dose curve at least 0.9, where 1 is the maximum)
Summary of the method: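 Transfect HepG2 with multiple GAL4-UAS reporter transcription units; dose chemicals for 24 h; isolate RNA, reverse-transcribe and PCR-amplify reporter sequences; label, digest and resolve fragments by capillary electrophoresis; fit increases relative to DMSO.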

[5] = target: Retinoic acid receptor RXR-alpha (Homo sapiens) (UniProt P19793); assay: ATG_RXRa_TRANS: Attagene TRANS-FACTORIAL HepG2 Assay for human Retinoid X Receptor alpha (RXRa) (AID 2283012; active means hit-call score of the fitted dose curve at least 0.9, where 1 is the maximum)
Summary of the method: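 Measures exogenous chimeric NR-GAL4 activity in transfected HepG2 liver cells after 24 h of dosing. Induced reporter mRNA was detected by RT-PCR with capillary electrophoresis, and gain of signal was analysed against DMSO.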

[6] = target: human Retinoid X Receptor beta (RXRb), RXRB (gene 6257) (UniProt P28702); assay: ATG_RXRb_TRANS: Attagene TRANS-FACTORIAL HepG2 Assay for human Retinoid X Receptor beta (RXRb) (AID 2283013; active means hit-call score of the fitted dose curve at least 0.9, where 1 is the maximum)
Summary of the method: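 Chimeric receptor-Gal4 activity was assessed in transiently transfected human HepG2 cells after 24 h exposure. Transcripts from GAL4-UAS reporters were quantified by fluorescent RT-PCR and capillary electrophoresis, with DMSO as negative control and baseline.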

[7] = read-out: E-selectin (Homo sapiens) (UniProt P16581); assay: BSK_3C_Eselectin: BioMAP Diversity Plus: 3C Assay for Eselectin Biomarker Activity (AID 2283015); conditions: primary human endothelial cells (HUVEC); actives raise or lower the signal;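 on outcome: cell surface E-selectin protein quantified by ELISA 24 h after dosing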
Summary of the method: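 Endpoint derived by bidirectional fitting against DMSO vehicle; signal is ELISA-detected E-selectin from primary HUVEC at 24 h post-dosing, with parallel SRB staining (0.1% SRB, 560 nm) flagging cytotoxicity.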

[8] = read-out: Interleukin-1 alpha (IL1a), IL1A (gene 3552); assay: BSK_BE3C_IL1a: BioMAP Diversity Plus: BE3C Assay for Interleukin-1 alpha (IL1a) Biomarker Activity (AID 2283016); conditions: primary human bronchial epithelial cells; actives raise or lower the signal
Summary of the method: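 Signal from IL-1a ELISA, taken 24 h after chemical dosing of human bronchial epithelial cells, is compared with DMSO as baseline using bidirectional curve fitting.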

[9] = read-out: Monocyte Chemoattractant Protein-1 (MCP1), CCL2 (gene 6347); assay: BSK_3C_MCP1: BioMAP Diversity Plus: 3C Assay for Monocyte Chemoattractant Protein-1 (MCP1) Biomarker Activity (AID 2283017); conditions: primary human endothelial cells (HUVEC); actives raise or lower the signal
Summary of the method: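 Using human vascular primary endothelium, researchers measured MCP-1 by ELISA 24 h after treatment, with DMSO serving as negative control for bidirectional fitting.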

[10] = read-out: Human Leukocyte Antigen - DR isotype (HLADR), HLA-DRA (gene 3122); assay: BSK_3C_HLADR: BioMAP Diversity Plus: 3C Assay for Human Leukocyte Antigen - DR isotype (HLADR) Biomarker Activity (AID 2283019); conditions: primary human endothelial cells (HUVEC); actives raise or lower the signal;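 on outcome: ELISA of cell-surface HLA-DR on HUVEC 24 h after dosing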
Summary of the method: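 Compound added to primary HUVEC cultures, 24 h incubation, then HLA-DR determined by ELISA; endpoint derived by bidirectional fitting relative to DMSO negative control.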

[11] = read-out: Interleukin-8 (IL8), CXCL8 (gene 3576); assay: BSK_3C_IL8: BioMAP Diversity Plus: 3C Assay for Interleukin-8 (IL8) Biomarker Activity (AID 2283020); conditions: primary human endothelial cells (HUVEC); actives raise or lower the signal
Summary of the method: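 Endothelial primary cells of human umbilical vein origin are dosed with chemical; after 24 h the IL-8 biomarker is measured by ELISA, and concentration–response is fitted in both directions versus DMSO.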

[12] = read-out: Monokine induced gamma interferon (MIG), CXCL9 (gene 4283); assay: BSK_3C_MIG: BioMAP Diversity Plus: 3C Assay for Monokine induced gamma interferon (MIG) Biomarker Activity (AID 2283021); conditions: primary human endothelial cells (HUVEC); actives raise or lower the signal;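 on AC50: MIG protein level measured by immunoassay in the treated endothelial cultures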
Summary of the method: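 Endothelial primary cells (human umbilical vein) are dosed with test chemical in the 3C system. MIG levels are measured by ELISA at 24 h and fitted in both directions relative to DMSO.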

[13] = target: human Vitamin D Receptor (VDR), VDR (gene 7421) (UniProt P11473); assay: ATG_VDR_TRANS: Attagene TRANS-FACTORIAL HepG2 Assay for human Vitamin D Receptor (VDR) (AID 2283022; active means hit-call score of the fitted dose curve at least 0.9, where 1 is the maximum)
Summary of the method: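 Multiplexed TRANS reporter in HepG2; 24 h treatment; reporter mRNA by RT-PCR plus capillary electrophoresis; upregulation scored relative to DMSO.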

[14] = BSK_3C_SRB: Viability Assessment in the BioMAP Diversity Plus: 3C Assay (AID 2283023); conditions: primary human endothelial cells (HUVEC);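 further: cells read 24 h after compound dosing; fitted both ways against DMSO so a hit may be signal rise or drop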
Summary of the method: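 Overt cytotoxicity is gauged in parallel confluent HUVEC cultures by SRB total-protein staining at the time of biomarker measurement, 24 h after dosing. Gain or loss of signal is fitted versus DMSO.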

[15] = read-out: Monocyte Chemoattractant Protein-1 (MCP1), CCL2 (gene 6347); assay: BSK_4H_MCP1: BioMAP Diversity Plus: 4H Assay for Monocyte Chemoattractant Protein-1 (MCP1) Biomarker Activity (AID 2283018); conditions: primary human endothelial cells (HUVEC); actives raise or lower the signal
Summary of the method: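 Endothelial cells from umbilical vein were treated with test chemical, then after 24 h MCP-1 levels were quantified by ELISA; endpoint values came from bidirectional fitting with DMSO as baseline of activity.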

[16] = BSK_3C_Proliferation: Cell Proliferation Assessment in the BioMAP Diversity Plus: 3C Assay (AID 2283006); conditions: primary human endothelial cells (HUVEC);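 on AC50: potency may reflect either rise or fall in cell number versus DMSO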
Summary of the method: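 Cells (human umbilical vein endothelial, sub-confluent) receive test chemical; after 48 h they are fixed in 10% trichloroacetic acid, stained with 0.1% SRB and read at 560 nm. Activity is referenced to DMSO, fitting increases and decreases.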

[17] = target: human RAR-related Orphan Receptor gamma (RORg), RORC (gene 6097) (UniProt P51449); assay: ATG_RORg_TRANS: Attagene TRANS-FACTORIAL HepG2 Assay for human RAR-related Orphan Receptor gamma (RORg) (AID 2283011; active means hit-call score of the fitted dose curve at least 0.9, where 1 is the maximum;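 on AC50: potency for induction of reporter transcripts above DMSO so activators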)
Summary of the method: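 Chimeric RORg-Gal4 transactivation in transfected HepG2; 24 h exposure; RT-PCR/capillary electrophoresis readout of reporter mRNA, DMSO baseline.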

[18] = target: human Retinoic Acid Receptor beta (RARb), RARB (gene 5915) (UniProt P10826); assay: ATG_RARb_TRANS: Attagene TRANS-FACTORIAL HepG2 Assay for human Retinoic Acid Receptor beta (AID 2283004; active means hit-call score of the fitted dose curve at least 0.9, where 1 is the maximum)
Summary of the method: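 Fluorescent capillary-electrophoresis detection of GAL4-UAS reporter mRNA defines the endpoint, with induction over DMSO-treated wells scored as activity. Transiently transfected human hepatoma HepG2 cells expressing exogenous NR–Gal4 proteins are exposed to test chemicals for 24 h.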

[19] = target: human Thyroid Receptor alpha (THRa1), THRA (gene 7067) (UniProt P10827); assay: ATG_THRa1_TRANS: Attagene TRANS-FACTORIAL HepG2 Assay for human Thyroid Receptor alpha (THRa1) (AID 2283014; active means hit-call score of the fitted dose curve at least 0.9, where 1 is the maximum)
Summary of the method: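 Measured here is mRNA from a GAL4-UAS reporter in transfected HepG2 cells carrying a Gal4-fused receptor, 24 h post-dose. DMSO served as negative control and baseline.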

[20] = target: human Peroxisome Proliferator-activated Receptor delta (PPARd), PPARD (gene 5467) (UniProt Q03181); assay: ATG_PPARd_TRANS: Attagene TRANS-FACTORIAL HepG2 Assay for human Peroxisome Proliferator-activated Receptor delta (PPARd) (AID 2283002; active means hit-call score of the fitted dose curve at least 0.9, where 1 is the maximum)
Summary of the method: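 Cell-based TRANS reporter: HepG2, transient MRTU transfection, 24 h exposure. Readout = reporter mRNA (RT-PCR/CE, 6-FAM). Gain-of-signal fit vs DMSO control.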

Chain of human Thyroid Receptor alpha (THRa1), THRA (gene 7067) (P10827 whole entry, looked up, the tested form may be a part): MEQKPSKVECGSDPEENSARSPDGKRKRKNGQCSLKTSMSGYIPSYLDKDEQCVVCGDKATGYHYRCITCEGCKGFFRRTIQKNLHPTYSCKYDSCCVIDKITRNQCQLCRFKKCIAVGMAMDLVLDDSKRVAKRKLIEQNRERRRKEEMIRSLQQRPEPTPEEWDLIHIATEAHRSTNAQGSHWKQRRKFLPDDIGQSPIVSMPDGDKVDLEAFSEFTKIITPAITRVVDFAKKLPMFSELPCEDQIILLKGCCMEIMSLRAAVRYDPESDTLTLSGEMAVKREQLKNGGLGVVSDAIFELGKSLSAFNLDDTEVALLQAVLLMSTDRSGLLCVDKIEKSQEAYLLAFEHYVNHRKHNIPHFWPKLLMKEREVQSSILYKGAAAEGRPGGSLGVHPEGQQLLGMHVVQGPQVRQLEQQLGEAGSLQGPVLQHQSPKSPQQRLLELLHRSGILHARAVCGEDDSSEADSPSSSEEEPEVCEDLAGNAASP
Chain of E-selectin (Homo sapiens) (P16581 whole entry, looked up): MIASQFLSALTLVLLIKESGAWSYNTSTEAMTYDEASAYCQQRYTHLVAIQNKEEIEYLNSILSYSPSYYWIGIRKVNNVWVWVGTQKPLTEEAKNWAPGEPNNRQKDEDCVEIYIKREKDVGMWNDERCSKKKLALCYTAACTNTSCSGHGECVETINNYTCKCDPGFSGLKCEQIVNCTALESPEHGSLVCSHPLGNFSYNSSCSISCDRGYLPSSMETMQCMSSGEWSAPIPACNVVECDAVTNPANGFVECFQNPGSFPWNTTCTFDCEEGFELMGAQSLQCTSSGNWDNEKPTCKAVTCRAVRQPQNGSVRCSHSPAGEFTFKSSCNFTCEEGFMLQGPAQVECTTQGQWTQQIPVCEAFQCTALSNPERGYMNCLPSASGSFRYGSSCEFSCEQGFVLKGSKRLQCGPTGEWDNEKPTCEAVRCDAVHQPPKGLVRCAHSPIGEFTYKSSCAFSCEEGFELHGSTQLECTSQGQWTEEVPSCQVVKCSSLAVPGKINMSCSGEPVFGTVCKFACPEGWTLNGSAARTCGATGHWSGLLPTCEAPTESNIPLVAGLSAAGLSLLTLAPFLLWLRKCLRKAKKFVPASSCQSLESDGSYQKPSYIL
Chain of Retinoic acid receptor RXR-alpha (Homo sapiens) (P19793 whole entry, looked up, the tested form may be a part): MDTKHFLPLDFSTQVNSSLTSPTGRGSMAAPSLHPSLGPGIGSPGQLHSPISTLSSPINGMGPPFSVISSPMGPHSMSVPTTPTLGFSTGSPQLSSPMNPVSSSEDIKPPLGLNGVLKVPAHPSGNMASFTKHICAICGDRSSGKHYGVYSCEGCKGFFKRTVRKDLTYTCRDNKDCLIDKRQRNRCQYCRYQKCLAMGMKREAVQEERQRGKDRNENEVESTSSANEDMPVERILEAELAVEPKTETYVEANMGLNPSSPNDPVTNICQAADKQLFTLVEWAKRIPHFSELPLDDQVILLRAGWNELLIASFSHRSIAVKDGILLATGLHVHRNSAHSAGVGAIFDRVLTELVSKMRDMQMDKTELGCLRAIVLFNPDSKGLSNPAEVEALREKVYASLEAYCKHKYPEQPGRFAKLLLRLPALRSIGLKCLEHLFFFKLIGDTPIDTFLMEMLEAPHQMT
Chain of human Retinoid X Receptor beta (RXRb), RXRB (gene 6257) (P28702 whole entry, looked up, the tested form may be a part): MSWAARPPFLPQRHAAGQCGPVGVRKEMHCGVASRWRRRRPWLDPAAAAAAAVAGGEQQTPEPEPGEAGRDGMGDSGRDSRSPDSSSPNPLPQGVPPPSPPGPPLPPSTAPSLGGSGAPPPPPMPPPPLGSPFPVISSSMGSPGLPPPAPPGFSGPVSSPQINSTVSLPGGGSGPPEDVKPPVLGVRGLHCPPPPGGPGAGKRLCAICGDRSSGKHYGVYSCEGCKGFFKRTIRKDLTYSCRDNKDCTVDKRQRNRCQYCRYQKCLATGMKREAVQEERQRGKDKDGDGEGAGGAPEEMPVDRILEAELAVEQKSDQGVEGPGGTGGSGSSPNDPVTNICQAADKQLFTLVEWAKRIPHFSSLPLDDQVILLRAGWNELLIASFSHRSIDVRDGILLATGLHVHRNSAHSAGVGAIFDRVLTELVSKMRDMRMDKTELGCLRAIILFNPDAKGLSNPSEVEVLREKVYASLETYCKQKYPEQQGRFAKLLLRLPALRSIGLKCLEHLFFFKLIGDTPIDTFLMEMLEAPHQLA
Chain of Nuclear receptor subfamily 1 group I member 2 (Homo sapiens) (O75469 whole entry, looked up, the tested form may be a part): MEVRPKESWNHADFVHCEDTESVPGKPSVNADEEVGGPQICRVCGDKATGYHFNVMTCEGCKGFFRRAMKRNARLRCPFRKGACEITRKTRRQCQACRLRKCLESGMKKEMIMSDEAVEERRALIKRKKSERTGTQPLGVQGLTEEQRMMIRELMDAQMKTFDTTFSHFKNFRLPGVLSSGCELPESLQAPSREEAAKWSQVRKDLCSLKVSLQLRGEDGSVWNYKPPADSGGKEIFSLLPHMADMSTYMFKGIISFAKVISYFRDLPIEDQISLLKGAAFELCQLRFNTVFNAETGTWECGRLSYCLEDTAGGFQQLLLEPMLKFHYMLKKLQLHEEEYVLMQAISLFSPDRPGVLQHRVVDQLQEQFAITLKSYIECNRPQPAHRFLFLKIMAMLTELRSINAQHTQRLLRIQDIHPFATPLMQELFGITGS
Chain of human RAR-related Orphan Receptor gamma (RORg), RORC (gene 6097) (P51449 whole entry, looked up, the tested form may be a part): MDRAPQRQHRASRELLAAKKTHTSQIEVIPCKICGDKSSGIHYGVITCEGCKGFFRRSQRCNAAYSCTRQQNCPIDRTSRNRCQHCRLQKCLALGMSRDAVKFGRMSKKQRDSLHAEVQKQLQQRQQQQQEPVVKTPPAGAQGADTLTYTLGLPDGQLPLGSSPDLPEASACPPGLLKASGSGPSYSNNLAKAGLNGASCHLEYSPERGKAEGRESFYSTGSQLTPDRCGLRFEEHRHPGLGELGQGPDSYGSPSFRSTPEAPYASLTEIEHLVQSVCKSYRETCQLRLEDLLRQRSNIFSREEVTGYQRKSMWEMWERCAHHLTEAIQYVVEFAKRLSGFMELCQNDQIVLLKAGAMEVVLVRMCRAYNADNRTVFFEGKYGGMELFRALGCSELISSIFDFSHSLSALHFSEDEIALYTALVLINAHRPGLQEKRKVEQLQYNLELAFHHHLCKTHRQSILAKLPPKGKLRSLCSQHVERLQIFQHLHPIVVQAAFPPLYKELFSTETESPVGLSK
Chain of human Vitamin D Receptor (VDR), VDR (gene 7421) (P11473 whole entry, looked up): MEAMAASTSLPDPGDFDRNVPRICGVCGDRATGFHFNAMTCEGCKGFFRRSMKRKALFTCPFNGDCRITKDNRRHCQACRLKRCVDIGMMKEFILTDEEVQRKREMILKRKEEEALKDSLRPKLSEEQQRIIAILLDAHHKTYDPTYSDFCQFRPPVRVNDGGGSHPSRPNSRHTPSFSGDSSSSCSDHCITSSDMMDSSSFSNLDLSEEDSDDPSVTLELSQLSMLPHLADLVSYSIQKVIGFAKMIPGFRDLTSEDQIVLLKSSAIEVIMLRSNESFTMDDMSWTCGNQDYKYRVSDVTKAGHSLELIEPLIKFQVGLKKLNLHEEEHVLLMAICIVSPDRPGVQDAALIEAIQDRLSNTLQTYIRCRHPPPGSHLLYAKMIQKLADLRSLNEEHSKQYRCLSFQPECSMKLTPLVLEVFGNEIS
Chain of Peroxisome proliferator-activated receptor gamma (Homo sapiens) (P37231 whole entry, looked up, the tested form may be a part): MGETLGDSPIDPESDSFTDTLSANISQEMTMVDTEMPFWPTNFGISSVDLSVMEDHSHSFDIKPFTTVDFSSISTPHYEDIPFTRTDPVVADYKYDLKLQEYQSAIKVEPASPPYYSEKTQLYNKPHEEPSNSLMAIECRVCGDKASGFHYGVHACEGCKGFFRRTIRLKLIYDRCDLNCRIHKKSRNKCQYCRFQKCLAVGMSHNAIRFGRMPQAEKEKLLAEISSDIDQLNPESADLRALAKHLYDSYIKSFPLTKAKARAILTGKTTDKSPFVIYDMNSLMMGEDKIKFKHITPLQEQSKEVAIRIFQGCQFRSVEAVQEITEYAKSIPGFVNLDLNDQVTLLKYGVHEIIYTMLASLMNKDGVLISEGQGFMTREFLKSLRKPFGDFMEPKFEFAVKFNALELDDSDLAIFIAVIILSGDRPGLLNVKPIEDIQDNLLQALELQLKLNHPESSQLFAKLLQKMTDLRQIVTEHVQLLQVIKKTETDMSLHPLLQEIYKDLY
Chain of human Peroxisome Proliferator-activated Receptor delta (PPARd), PPARD (gene 5467) (Q03181 whole entry, looked up): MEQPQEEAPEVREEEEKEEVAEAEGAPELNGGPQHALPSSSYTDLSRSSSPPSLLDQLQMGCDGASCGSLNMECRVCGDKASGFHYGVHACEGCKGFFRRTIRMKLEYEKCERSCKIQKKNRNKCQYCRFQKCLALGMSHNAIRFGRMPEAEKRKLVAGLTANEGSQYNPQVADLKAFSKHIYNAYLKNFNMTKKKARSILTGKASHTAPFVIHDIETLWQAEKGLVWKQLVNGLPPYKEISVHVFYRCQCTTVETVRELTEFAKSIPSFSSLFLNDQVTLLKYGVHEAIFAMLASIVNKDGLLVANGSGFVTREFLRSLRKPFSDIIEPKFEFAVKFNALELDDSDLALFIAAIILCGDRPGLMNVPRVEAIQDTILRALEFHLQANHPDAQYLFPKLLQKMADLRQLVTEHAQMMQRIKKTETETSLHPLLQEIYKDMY
Chain of human RAR-related Orphan Receptor beta (RORb), RORB (gene 6096) (Q92753 whole entry, looked up, the tested form may be a part): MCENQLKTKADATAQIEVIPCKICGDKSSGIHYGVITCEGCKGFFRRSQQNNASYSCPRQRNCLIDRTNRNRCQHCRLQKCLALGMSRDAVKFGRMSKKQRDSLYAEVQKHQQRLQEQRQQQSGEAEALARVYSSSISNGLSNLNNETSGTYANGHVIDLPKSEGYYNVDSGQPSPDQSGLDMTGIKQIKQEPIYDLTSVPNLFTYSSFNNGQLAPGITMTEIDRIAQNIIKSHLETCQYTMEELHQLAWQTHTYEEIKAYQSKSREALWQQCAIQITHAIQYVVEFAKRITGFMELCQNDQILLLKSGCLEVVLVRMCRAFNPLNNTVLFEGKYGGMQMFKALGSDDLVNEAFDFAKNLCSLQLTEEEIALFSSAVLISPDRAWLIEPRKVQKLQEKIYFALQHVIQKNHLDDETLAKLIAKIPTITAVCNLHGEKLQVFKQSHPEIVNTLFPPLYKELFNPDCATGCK

## Oc1ccc2ccccc2c1
[1]
  outcome: inactive
[2]
  outcome: inactive
[3]
  outcome: inactive
[4]
  outcome: inactive
[5]
  outcome: inactive
[6]
  outcome: inactive
[7]
  outcome: inactive
[8]
  outcome: inactive
[9]
  outcome: inactive
[10]
  outcome: inactive
[11]
  outcome: inactive
[12]
  outcome: inactive
[13]
  outcome: inactive
[14]
  outcome: inactive

## COc1ccc2cc(S(=O)(=O)N[C@H](CC(=O)N[C@H](Cc3ccc(CN4[C@H](C)CCC[C@@H]4C)cc3)C(=O)N(C)C(C)C)c3ccc4c(c3)OCO4)ccc2c1
[1]
  outcome: inactive
[2]
  outcome: inactive
[3]
  outcome: inactive
[5]
  outcome: inactive
[7]
  outcome: inactive
[8]
  outcome: inactive
[9]
  AC50: 12.5 µM (active)
[15]
  AC50: 8.16 µM (active)
[10]
  AC50: 24.3 µM (active)
[11]
  AC50: 16.3 µM (active)
[12]
  outcome: inactive
[13]
  outcome: inactive

## O=C(O)c1ccccc1C(=O)OCc1ccccc1
[1]
  outcome: inactive
[16]
  outcome: inactive
[2]
  outcome: inactive
[3]
  outcome: inactive
[17]
  outcome: inactive
[5]
  outcome: inactive
[7]
  outcome: inactive
[8]
  outcome: inactive
[9]
  outcome: inactive
[10]
  outcome: inactive
[11]
  outcome: inactive
[12]
  outcome: inactive

## CC(C)(c1cc(Br)c(O)c(Br)c1)c1cc(Br)c(O)c(Br)c1
[1]
  AC50: 36 µM (active)
[18]
  outcome: inactive
[3]
  AC50: 6.78 µM (active) and 10.5 µM (active)
[6]
  outcome: inactive
[19]
  outcome: inactive
[7]
  AC50: 29 µM (active)
[8]
  AC50: 5.72 µM (active)
[9]
  AC50: 29.9 µM (active)
[10]
  AC50: 27.2 µM (active)
[11]
  AC50: 31.8 µM (active)
[12]
  AC50: 37.1 µM (active)
[13]
  outcome: inactive
[14]
  AC50: 29.6 µM (active)

## CCCCCCCCCCCO
[20]
  AC50: 166 µM (active)
[1]
  AC50: 36.8 µM (active)
[2]
  AC50: 62.9 µM (active)
[3]
  outcome: inactive
[17]
  AC50: 159 µM (active)
[6]
  AC50: 47.8 µM (active)
[19]
  outcome: inactive
[7]
  AC50: 32 µM (active)
[8]
  outcome: inactive
[9]
  outcome: inactive
[10]
  AC50: 31 µM (active)
[11]
  AC50: 28.6 µM (active)
[12]
  outcome: inactive
[13]
  AC50: 159 µM (active)

## O=C(O)Cn1c(=O)n(Cc2ccc(Br)cc2F)c(=O)c2ccc(Cl)cc21
[1]
  outcome: inactive
[2]
  AC50: 6.18 µM (active)
[3]
  AC50: 11 µM (active)
[17]
  outcome: inactive
[7]
  outcome: inactive
[8]
  outcome: inactive
[9]
  outcome: inactive
[10]
  outcome: inactive
[11]
  outcome: inactive
[12]
  outcome: inactive
[13]
  outcome: inactive

## CN1C(=O)N(c2ccccc2Br)Cc2cnc(Nc3ccc4c(c3)OCC(CO)O4)nc21 (stereo not drawn)
[1]
  AC50: 28.1 µM (active)
[16]
  AC50: 2.28 µM (active)
[2]
  outcome: inactive
[3]
  outcome: inactive
[7]
  AC50: 15.2 µM (active)
[8]
  AC50: 2.57 µM (active)
[9]
  AC50: 14.7 µM (active)
[10]
  AC50: 9 µM (active)
[11]
  AC50: 12.2 µM (active)
[12]
  AC50: 25.3 µM (active)

## CC1(C)NC(=O)N(c2ccc([N+](=O)[O-])c(C(F)(F)F)c2)C1=O
[1]
  outcome: inactive
[2]
  outcome: inactive
[5]
  outcome: inactive
[6]
  outcome: inactive
[19]
  outcome: inactive
[7]
  outcome: inactive
[8]
  outcome: inactive
[9]
  outcome: inactive
[15]
  outcome: inactive
[10]
  outcome: inactive
[11]
  outcome: inactive
[12]
  outcome: inactive
[13]
  outcome: inactive
[14]
  outcome: inactive
